# Experimental data reported in the supplement of paper PMC12350171.
# Where a name gives a salt, the structure may show the parent alone. A number with no mark means an inactive call.
# Tests used:
# Conditions in all cases: 20 µM
# [1] = tested on: Salmonella enterica typhimurium; assay: growth AUC normalised to DMSO control (fraction of control); higher = less growth inhibition, active = hit call of the paper
# Outline: (§1)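 Hemin and NAD were added to the medium for Haemophilus parainfluenzae. All pathogens, after two anaerobic passages, were inoculated at a starting OD578 of 0.01 into pre-reduced mGAM plates with 20 μM compound and 1% DMSO under breathable seals, and OD578 was read hourly for 24 h in three biological replicates. AUC of each growth curve was obtained with the trapezoidal rule up to the exponential-to-stationary transition and normalised to DMSO controls from the same plate.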
# Shigella flexneri = assay: as above
# Outline: as §1
# Vibrio cholerae = assay: as above
# Outline: as §1
# [2] = tested on: Yersinia pseudotuberculosis; assay: as above
# Outline: as §1
# P. vulgatus RND KO = assay: growth AUC normalised to DMSO control (median) (fraction of control); higher = less growth inhibition, active = hit call of the paper
# Outline: (§2)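 After two overnight anaerobic passages, strains were inoculated at OD578 0.01 into mGAM in 96-well plates containing approved-drug library compounds at 20 μM and 1% DMSO. Growth was followed by reading OD578 hourly for 24 h within an anaerobic incubator. Area under the curve, taken by the trapezoidal rule up to the start of stationary phase, was normalised to same-plate vehicle wells, and the median of three biological replicates is listed.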
# P. vulgatus WT = assay: as above
# Outline: as §2
# [3] = tested on: S. enterica typhimurium WT; assay: as above
# Outline: as §2
# [4] = tested on: S. enterica typhimurium tolC KO; assay: as above
# Outline: as §2
# 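Wherever growth AUC normalised to DMSO control (median) is given: active when median AUC fell below 0.1.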
Compound,growth AUC normalised to DMSO control [1],growth AUC normalised to DMSO control (Shigella flexneri),growth AUC normalised to DMSO control (Vibrio cholerae),growth AUC normalised to DMSO control [2],growth AUC normalised to DMSO control (P. vulgatus RND KO),growth AUC normalised to DMSO control (P. vulgatus WT),growth AUC normalised to DMSO control [3],growth AUC normalised to DMSO control [4]
O=C(N[C@H](CO)[C@H](O)c1ccc([N+](=O)[O-])cc1)C(Cl)Cl [Chloramphenicol],0.00522 (active),0.0276 (active),0.0386 (active),0.0352 (active),0.018 (active),0.0107 (active),0.00734 (active),0.00302 (active)
CN1CCN2c3ncccc3Cc3ccccc3C2C1 (stereo not drawn) [Mirtazapine],0.995,1.01,1.01,1,1.03,1.02,1,0.997
CC[N+](CC)(CC(=O)Nc1c(C)cccc1C)Cc1ccccc1 [Denatonium benzoate],1.01,1.02,1.03,0.982,1.05,1.09,0.999,1.01
NC1CCN(c2c(F)cc3c(=O)c(C(=O)O)cn(C4CC4)c3c2Cl)C1 (stereo not drawn) [Clinafloxacin],0.00836 (active),0.0463 (active),0.023 (active),0.0284 (active),0.0165 (active),0.0148 (active),0.00822 (active),0.00725 (active)
CCCN(CCC)CCc1cccc2c1CC(=O)N2 [Ropinirole hydrochloride],0.997,1.02,0.976,0.985,1.03,1.04,1,0.988
O=C(Cn1ccnc1[N+](=O)[O-])NCCO [Etanidazole],1.01,1.03,1.03,1.02,0.991,1.01,0.99,1.02
C=CC(N)CCC(=O)O (stereo not drawn) [Vigabatrin hydrochloride],1.02,1.02,1.01,0.997,1.01,1.06,1.03,0.992
CO[C@@]1(NC(=O)C(C(=O)O)c2ccc(O)cc2)C(=O)N2C(C(=O)O)=C(CSc3nnnn3C)CO[C@@H]21 (stereo partly drawn) [Moxalactam disodium salt],0.00566 (active),0.0488 (active),0.639 (active),0.149 (active),0.0332 (active),0.0488 (active),–,–
CC[C@H]1OC(=O)[C@H](C)[C@@H](O[C@H]2C[C@@](C)(OC)[C@@H](O)[C@H](C)O2)[C@H](C)[C@@H](O[C@@H]2O[C@H](C)C[C@H](N(C)C)[C@H]2O)[C@](C)(O)C[C@@H](C)/C(=N\OCOCCOC)[C@H](C)[C@@H](O)[C@]1(C)O [Roxithromycin],0.84 (active),0.82 (active),0.0242 (active),0.954,0.0176 (active),0.0119 (active),0.899,0.0779 (active)
COc1cc(NC(C)CCCN)c2ncccc2c1 (stereo not drawn) [Primaquine diphosphate],0.998,1.01,1.01,1.02,1.01,1.02,1.01,0.998
CN(C)CCn1nnnc1SCC1=C(C(=O)O)N2C(=O)[C@@H](NC(=O)Cc3csc(N)n3)[C@H]2SC1 [Cefotiam hydrochloride],0.0032 (active),0.0159 (active),0.0593 (active),0.03 (active),0.0136 (active),0.00849 (active),0.00304 (active),0.00289 (active)
CC(C)(C)NC[C@H](O)COc1ccccc1C1CCCC1 [Penbutolol sulfate],1.01,1.02,1,1.02,0.994,1.01,1,0.947
Cc1cc(NS(=O)(=O)c2ccc(N)cc2)no1 [Sulfamethoxazole],0.983,0.984,0.993,0.991,0.951,0.979,0.967,0.959
CC(C)COCC(CN(Cc1ccccc1)c1ccccc1)N1CCCC1 (stereo not drawn) [Bepridil hydrochloride],1,0.965,0.875,1.02,0.996,0.982,0.986,0.906
CN(C)C(=N)NC(=N)N [Metformin hydrochloride],1,1.01,1.02,0.983,1.01,0.996,1,1
